Methyltransferases: Primary Screen for Target Class Profiling of Small Molecule Inhibitors of Methyltransferases; AID 1745853, 2022; purified enzyme, MTase-Glo SAH luminescence; active compounds read low; actives 3.9% (n = 25,000); calls only at 40 µM; call rule not given here
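Each enzyme was reacted with SAM and its substrate, with compounds tested once at 40 uM; SAH formed was read by MTase-Glo luminescence.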
Of the large screens only hits and unclear results are named; the others gave an inactive call; ! = not confirmed by another sample. Only a selection was taken, and hits are over-represented in it overall.

CC(=O)Nc1ccc(NC(=O)c2cccc(CN3CCCC(C#N)C3)c2)cc1 (stereo not given)	none
CC1CC(=O)C2=C(O1)OC1(C)CCC3C(C)(C)C=CC(=O)C3(C)C1C2 (stereo not given)	Methyltransferases active
Cn1nc2n(Cc3ccccc3)c(=O)c3ccc(C(=O)NC4CCCC4)cc3n2c1=O	none
COc1ccc(OC)c2c1cc1n2CC(C)(C(=O)NC2CCCC2)N(Cc2ccccc2C)C1=O (stereo not given)	none
O=C(O)CC1(O)C(=O)Nc2ccccc21 (stereo not given)	Methyltransferases active
CCCNC(=O)NS(=O)(=O)c1ccc(Cl)cc1	none
COc1cnc(-c2ccc(Cn3c(CC(C)(C)C(=O)O)c(SC(C)(C)C)c4cc(OC[C@@H]5Cc6ccccc6N5C(C)=O)ccc43)cc2)nc1	Methyltransferases active
Cc1ccsc1C(=O)N1CCN(c2cc(-c3cccs3)[nH]n2)CC1	none
COc1cccc(CCC(=O)N2CCC3(CC2)N=C(c2ccccc2)NO3)c1	none
CCCCNC(=O)C1CCc2sc(C(=O)N3CCCCC3)cc2C1 (stereo not given)	none
CC1CC(C)CN(S(=O)(=O)c2ccc3c(c2)oc(=O)n3CC(=O)NC2CCCCC2C)C1 (stereo not given)	none
CC(=O)c1ccc(O[C@@H]2O[C@H](CO)[C@@H](O)[C@H](O)[C@H]2O)cc1	none
CCCC1c2cccn2CCN1C(=O)Nc1ccc(OCC)cc1 (stereo not given)	none
CCN1CCN(C(=O)c2ccc(-c3nnc4ccc(NC(=O)C5CC5)cn34)cc2)CC1	none
COc1ccc(-c2nc(-c3cc(C(F)(F)F)cc(C(F)(F)F)c3)n(Cc3ccc(C(N)=O)cc3)c2-c2ccc(OC)cc2)cc1	Methyltransferases active
Cc1ccn(-c2cc(Cl)ccc2[C@@H](Oc2cc(-c3ccc(C[C@H](N)C(=O)O)cc3)nc(N)n2)C(F)(F)F)n1	Methyltransferases active
CC(C)OCCCn1c(=O)c2ccccc2n2c(CCC(=O)NCc3ccc4c(c3)OCO4)nnc12	none
Cn1c(=O)c2ccc(C(=O)NC3CCCCC3)cc2n2c(=O)n(CC(=O)Nc3ccccc3Cl)nc12	none
CCCn1c(=O)c2cc(Cl)ccc2n2c(SCC(=O)Nc3cc(F)ccc3F)nnc12	none
Cc1ccc(NC(=O)Cn2nc3n(CCc4ccccc4)c(=O)c4ccccc4n3c2=O)c(C)c1	none
COC(=O)C1=CO[C@@H](O[C@@H]2O[C@H](CO)[C@@H](O)[C@H](O)[C@H]2O)[C@@H]2[C@@H](C(=O)OC)[C@@H](O)C(O)[C@H]12 (stereo not given in full)	none
Cc1ccc(NS(=O)(=O)c2ccc3[nH]c4c(c3c2)CCCC4)cc1C	none
NCCOc1cc(C(=O)Nc2cc(OCCN)c3ccccc3n2)nc(C(=O)Nc2cc(OCCN)c3ccccc3n2)c1	Methyltransferases active
COc1ccccc1NC(=O)CSc1nnc2n(CC(C)C)c(=O)c3ccccc3n12	none
CC(=O)O[C@H]1[C@@H](O)[C@H](O[C@H]2[C@@H]3C=CO[C@@H](O[C@H]4O[C@@H](CO)[C@H](O)[C@@H](O)[C@@H]4O)[C@@H]3[C@@]3(CO)O[C@@H]23)O[C@@H](C)[C@@H]1OC(=O)/C=C/c1ccccc1	none
CC1CCN(S(=O)(=O)c2ccc3c(c2)oc(=O)n3CC(=O)N2CCC(N3CCCCC3)CC2)CC1	none
Cc1cccc(N2C(=O)c3cc(-c4ccccc4)nn3CC2(C)C(=O)NCc2ccccc2)c1C (stereo not given)	none
CN1C[C@@H]2CC[C@H](CC1=O)N2C(=O)c1cnn2cc(CCO)cnc12	none
COc1cccc(CNC(=O)CCc2nnc3n(CCCOC(C)C)c(=O)c4ccccc4n23)c1	none
COc1cccc(CNC(=O)CSc2nnc3n(CCc4ccccc4)c(=O)c4ccccc4n23)c1	none
CC1(C(=O)Nc2ccccc2F)COCc2cnc(Nc3ccccc3)nc21 (stereo not given)	none
Cn1nnc2cc(CNC(=O)c3cccnc3)ccc21	none
CS(=O)(=O)c1cccc(CNc2nc(Nc3ccc4c(c3)CCC(=O)N4)ncc2C(F)(F)F)c1	Methyltransferases active
Cc1cc2[nH]c(=O)[nH]c2cc1S(=O)(=O)N1CCN(Cc2ccccc2)CC1	none
CN(C)CCCNc1nc(CN2CCN(C(c3ccc(Cl)cc3)c3ccc(Cl)cc3)CC2)nc2ccccc12	Methyltransferases active
CCCn1c(=O)c2ccc(C(=O)NCC(C)C)cc2n2c(=O)n(CC(=O)Nc3cccc(F)c3)nc12	none
CN1CCN2c3ccccc3Cc3ccccc3C2C1 (stereo not given)	none
Cn1c(CNc2ccc(C(=N)N)cc2)nc2cc(C(=O)N(CCC(=O)O)c3ccccn3)ccc21	Methyltransferases active
CC(C)C1c2cccn2CCN1C(=O)Nc1ccc(F)c(Cl)c1 (stereo not given)	none
CC(C)(C)Sc1c(CC(C)(C)C(=O)O)n(Cc2ccc(Cl)cc2)c2ccc(OCc3ccc4ccccc4n3)cc12	Methyltransferases active
COc1cccc(N2C(=O)c3cc4oc(C)cc4n3CC2(C)C(=O)NC2CCCCCC2)c1 (stereo not given)	none
Fc1cccc(-c2nnn3c2nc(NCc2ccc4c(c2)OCO4)c2cc(Cl)ccc23)c1	none
O=C(O)c1ccc(CC2CCN(Cc3ccccn3)C2)cc1 (stereo not given)	none
O=C(O)CCc1ccc(NCc2cccc(Oc3ccccc3)c2)cc1	none
COc1ccc(-c2n[nH]n3c2nc(=O)c2ccc(C(=O)NCc4ccccc4Cl)cc23)cc1	none
CC(C)CNC(=O)c1ccc2c(=O)n(C)c3nn(Cc4ccccc4Cl)c(=O)n3c2c1	none
COC(=O)COc1ccc2c(-c3ccccc3)cc(=O)oc2c1C	none
O=c1[nH]ccc2nc(-c3ccc(CN4CCC(c5nc(-c6ccccn6)n[nH]5)CC4)cc3)c(-c3ccccc3)cc12	Methyltransferases active
COC(=O)c1ncn2c1C(=O)N(c1ccc(F)cc1)C(C)(C(=O)NCc1ccccc1)C2 (stereo not given)	none
CCCn1c(=O)c2ccc(Cl)cc2n2c(SCC(=O)Nc3ccc(OC)cc3)nnc12	none
CC(=O)O[C@@H]1[C@@H](O)[C@H](C)O[C@@H](O[C@H]2[C@@H]3C=CO[C@@H](O[C@@H]4O[C@H](CO)[C@@H](O)[C@H](O)[C@H]4O)[C@@H]3[C@@]3(CO)O[C@@H]23)[C@@H]1OC(=O)/C=C/c1ccccc1	none
CCOC(=O)c1cc2n(n1)CC(C)(C(=O)NC1CCC(C)CC1)N(Cc1cccc(F)c1)C2=O (stereo not given)	none
COc1cccc(-c2cc(NCc3ccc4c(c3)OCO4)nc(N)n2)c1	Methyltransferases active
C[C@@H](OC(=O)/C=C/c1ccc(O)cc1)C1=C[C@]2(C=C[C@@H]3C(C(=O)O)=CO[C@@H](O[C@@H]4O[C@H](CO[C@@H]5O[C@H](CO)[C@@H](O)[C@H](O)[C@H]5O)[C@@H](O)[C@H](O)[C@H]4O)[C@@H]32)OC1=O	none
COc1cccc(CNC(=O)c2cc3n(n2)CC(C)(C(=O)NC2CCCCCC2)N(C)C3=O)c1OC (stereo not given)	none
CCCn1c(=O)c2ccc(C(=O)NCC(C)C)cc2n2c(SCC(=O)Nc3ccc(C)cc3C)nnc12	none
Cc1cccc(C)c1NS(=O)(=O)c1ccc2[nH]c3c(c2c1)CCCC3	none
CNC(=O)c1ccc2c(C(=Nc3cccc(CN(C)C)c3)c3ccccc3)c(O)[nH]c2c1	Methyltransferases active
Nc1nccc(Oc2ccc(NC(=O)c3c[nH]cc(-c4ccc(F)cc4)c3=O)cc2F)c1Cl	Methyltransferases active

High-throughput results (PubChem BioAssay)
